# Substitutions are numbered along the chain they refer to.
# Tests used:
# Experiment in all cases: PBM; 200 nM protein, PBS
# Conditions in all cases: dsDNA, one strand shown
# [1] = molecular target: T1, PAX4 (Homo sapiens, UniProt O43316 9-242, R200K)
# T1 sequence: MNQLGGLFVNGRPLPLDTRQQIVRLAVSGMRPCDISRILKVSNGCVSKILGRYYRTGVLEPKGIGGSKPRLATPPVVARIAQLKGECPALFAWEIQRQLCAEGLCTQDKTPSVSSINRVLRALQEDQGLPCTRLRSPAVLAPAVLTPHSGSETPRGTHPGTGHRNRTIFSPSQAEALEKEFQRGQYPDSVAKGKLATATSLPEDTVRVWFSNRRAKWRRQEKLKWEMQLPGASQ
# [2] = molecular target: T2, PAX4 (Homo sapiens, UniProt O43316 9-242)
# T2 sequence: T1 sequence with K192R
# [3] = molecular target: HOXD13 (Homo sapiens, UniProt P35453 263-343, T313R)
# HOXD13 (Homo sapiens, UniProt P35453 263-343, T313R), sequence (P35453 263-343 T313R): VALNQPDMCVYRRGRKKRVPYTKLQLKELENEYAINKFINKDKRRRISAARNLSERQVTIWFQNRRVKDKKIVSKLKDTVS
# [4] = molecular target: T3, PAX4 (Homo sapiens, UniProt O43316 9-242, R200Q)
# T3 sequence: T1 sequence with K192Q
# [5] = molecular target: HOXD13 (Homo sapiens, UniProt P35453 263-343)
# HOXD13 (Homo sapiens, UniProt P35453 263-343), sequence (P35453 263-343): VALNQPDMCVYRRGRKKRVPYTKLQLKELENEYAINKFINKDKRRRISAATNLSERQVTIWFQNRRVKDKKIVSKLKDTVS
# [6] = molecular target: T4, PAX4 (Homo sapiens, UniProt O43316 9-242, F177V)
# T4 sequence: T1 sequence with F169V, K192R
# [7] = molecular target: T5, PAX4 (Homo sapiens, UniProt O43316 9-242, F177Y)
# T5 sequence: T1 sequence with F169Y, K192R
# [8] = molecular target: HOXD13 (Homo sapiens, UniProt P35453 263-343, T313A)
# HOXD13 (Homo sapiens, UniProt P35453 263-343, T313A), sequence (P35453 263-343 T313A): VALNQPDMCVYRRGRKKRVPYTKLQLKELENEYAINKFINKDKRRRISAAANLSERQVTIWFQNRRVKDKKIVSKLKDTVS
# [9] = molecular target: T6, PAX4 (Homo sapiens, UniProt O43316 9-242, R227W)
# T6 sequence: T1 sequence with K192R, R219W
# [10] = molecular target: HOXA2 (Homo sapiens, UniProt O43364 129-215, R185T)
# HOXA2 (Homo sapiens, UniProt O43364 129-215, R185T), sequence (O43364 129-215 R185T): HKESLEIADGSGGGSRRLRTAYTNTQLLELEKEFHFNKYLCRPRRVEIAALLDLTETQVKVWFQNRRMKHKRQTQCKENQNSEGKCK
# [11] = molecular target: HOXA2 (Homo sapiens, UniProt O43364 129-215, R185K)
# HOXA2 (Homo sapiens, UniProt O43364 129-215, R185K), sequence (O43364 129-215 R185K): as the sequence (O43364 129-215 R185T) above, with T57K counted along it
# [12] = molecular target: HOXA2 (Homo sapiens, UniProt O43364 129-215, Y150S)
# HOXA2 (Homo sapiens, UniProt O43364 129-215, Y150S), sequence (O43364 129-215 Y150S): as the sequence (O43364 129-215 R185T) above, with Y22S, T57R counted along it
# [13] = molecular target: HOXA2 (Homo sapiens, UniProt O43364 129-215)
# HOXA2 (Homo sapiens, UniProt O43364 129-215), sequence (O43364 129-215): as the sequence (O43364 129-215 R185T) above, with T57R counted along it
# [14] = molecular target: HOXB9 (Homo sapiens, UniProt P17482 171-250)
# HOXB9 (Homo sapiens, UniProt P17482 171-250), sequence (P17482 171-250): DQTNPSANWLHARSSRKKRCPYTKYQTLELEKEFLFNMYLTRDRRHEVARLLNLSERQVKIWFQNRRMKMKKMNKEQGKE
# [15] = molecular target: ALX3 (Homo sapiens, UniProt O95076 139-225, N203Q)
# ALX3 (Homo sapiens, UniProt O95076 139-225, N203Q), sequence (O95076 139-225 N203Q): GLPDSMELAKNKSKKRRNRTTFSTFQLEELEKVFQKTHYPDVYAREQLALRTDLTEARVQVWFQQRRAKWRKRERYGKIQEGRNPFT
# [16] = molecular target: ALX3 (Homo sapiens, UniProt O95076 139-225)
# ALX3 (Homo sapiens, UniProt O95076 139-225), sequence (O95076 139-225): as the sequence (O95076 139-225 N203Q) above, with Q65N counted along it
# [17] = molecular target: ALX3 (Homo sapiens, UniProt O95076 139-225, L168Q)
# ALX3 (Homo sapiens, UniProt O95076 139-225, L168Q), sequence (O95076 139-225 L168Q): as the sequence (O95076 139-225 N203Q) above, with L30Q, Q65N counted along it
# [18] = molecular target: HOXB9 (Homo sapiens, UniProt P17482 171-250, R186Q)
# HOXB9 (Homo sapiens, UniProt P17482 171-250, R186Q), sequence (P17482 171-250 R186Q): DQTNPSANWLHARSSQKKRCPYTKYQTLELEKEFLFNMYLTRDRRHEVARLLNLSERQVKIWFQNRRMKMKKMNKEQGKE
# [19] = molecular target: ALX3 (Homo sapiens, UniProt O95076 139-225, L168V)
# ALX3 (Homo sapiens, UniProt O95076 139-225, L168V), sequence (O95076 139-225 L168V): as the sequence (O95076 139-225 N203Q) above, with L30V, Q65N counted along it
# [20] = molecular target: ALX3 (Homo sapiens, UniProt O95076 139-225, N203S)
# ALX3 (Homo sapiens, UniProt O95076 139-225, N203S), sequence (O95076 139-225 N203S): as the sequence (O95076 139-225 N203Q) above, with Q65S counted along it
# [21] = molecular target: T7, NKX2-6 (Homo sapiens, UniProt A6NCS4 118-204)
# T7 sequence: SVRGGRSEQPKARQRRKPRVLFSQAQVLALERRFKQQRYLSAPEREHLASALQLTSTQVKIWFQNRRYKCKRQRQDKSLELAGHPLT
# [22] = molecular target: T8, NKX2-6 (Homo sapiens, UniProt A6NCS4 118-204, F151L)
# T8 sequence: T7 sequence with F34L
sequence,measurement,setting,value
CGGCTTTC,binding signal,[1],"9.21 upbm affinity estimate (log intensity, higher = more binding, comparable within an allelic series)"
same,binding signal,[2],"9.26 upbm affinity estimate (log intensity, higher = more binding, comparable within an allelic series)"
same,binding signal,[3],"9.51 upbm affinity estimate (log intensity, higher = more binding, comparable within an allelic series)"
same,binding signal,[4],"9.27 upbm affinity estimate (log intensity, higher = more binding, comparable within an allelic series)"
same,binding signal,[5],"9.48 upbm affinity estimate (log intensity, higher = more binding, comparable within an allelic series)"
same,binding signal,[6],"9.3 upbm affinity estimate (log intensity, higher = more binding, comparable within an allelic series)"
same,binding signal,[7],"9.24 upbm affinity estimate (log intensity, higher = more binding, comparable within an allelic series)"
same,binding signal,[8],"9.54 upbm affinity estimate (log intensity, higher = more binding, comparable within an allelic series)"
same,binding signal,[9],"9.29 upbm affinity estimate (log intensity, higher = more binding, comparable within an allelic series)"
AAAATCAG,binding signal,[1],"10.5 upbm affinity estimate (log intensity, higher = more binding, comparable within an allelic series)"
same,binding signal,[2],"10.7 upbm affinity estimate (log intensity, higher = more binding, comparable within an allelic series)"
same,binding signal,[4],"10.6 upbm affinity estimate (log intensity, higher = more binding, comparable within an allelic series)"
same,binding signal,[6],"10.1 upbm affinity estimate (log intensity, higher = more binding, comparable within an allelic series)"
CCTCCCCC,binding signal,[1],"9.47 upbm affinity estimate (log intensity, higher = more binding, comparable within an allelic series)"
same,binding signal,[2],"9.49 upbm affinity estimate (log intensity, higher = more binding, comparable within an allelic series)"
same,binding signal,[3],"9.14 upbm affinity estimate (log intensity, higher = more binding, comparable within an allelic series)"
same,binding signal,[4],"9.57 upbm affinity estimate (log intensity, higher = more binding, comparable within an allelic series)"
same,binding signal,[5],"9.51 upbm affinity estimate (log intensity, higher = more binding, comparable within an allelic series)"
same,binding signal,[6],"9.21 upbm affinity estimate (log intensity, higher = more binding, comparable within an allelic series)"
same,binding signal,[7],"9.2 upbm affinity estimate (log intensity, higher = more binding, comparable within an allelic series)"
same,binding signal,[8],"9.46 upbm affinity estimate (log intensity, higher = more binding, comparable within an allelic series)"
same,binding signal,[9],"9.23 upbm affinity estimate (log intensity, higher = more binding, comparable within an allelic series)"
ATTTAAAA,binding signal,[1],"10.7 upbm affinity estimate (log intensity, higher = more binding, comparable within an allelic series)"
same,binding signal,[2],"11 upbm affinity estimate (log intensity, higher = more binding, comparable within an allelic series)"
same,binding signal,[4],"10.8 upbm affinity estimate (log intensity, higher = more binding, comparable within an allelic series)"
same,binding signal,[6],"10.3 upbm affinity estimate (log intensity, higher = more binding, comparable within an allelic series)"
CAAGCCCC,binding signal,[1],"9.27 upbm affinity estimate (log intensity, higher = more binding, comparable within an allelic series)"
same,binding signal,[2],"9.32 upbm affinity estimate (log intensity, higher = more binding, comparable within an allelic series)"
same,binding signal,[3],"9.5 upbm affinity estimate (log intensity, higher = more binding, comparable within an allelic series)"
same,binding signal,[4],"9.37 upbm affinity estimate (log intensity, higher = more binding, comparable within an allelic series)"
same,binding signal,[5],"9.54 upbm affinity estimate (log intensity, higher = more binding, comparable within an allelic series)"
same,binding signal,[6],"9.26 upbm affinity estimate (log intensity, higher = more binding, comparable within an allelic series)"
same,binding signal,[7],"9.29 upbm affinity estimate (log intensity, higher = more binding, comparable within an allelic series)"
same,binding signal,[8],"9.61 upbm affinity estimate (log intensity, higher = more binding, comparable within an allelic series)"
same,binding signal,[9],"9.3 upbm affinity estimate (log intensity, higher = more binding, comparable within an allelic series)"
AGTGATTA,binding signal,[1],"11.1 upbm affinity estimate (log intensity, higher = more binding, comparable within an allelic series)"
same,binding signal,[2],"11.4 upbm affinity estimate (log intensity, higher = more binding, comparable within an allelic series)"
same,binding signal,[4],"11.1 upbm affinity estimate (log intensity, higher = more binding, comparable within an allelic series)"
same,binding signal,[6],"10.3 upbm affinity estimate (log intensity, higher = more binding, comparable within an allelic series)"
GAGCAGGC,binding signal,[1],"9.17 upbm affinity estimate (log intensity, higher = more binding, comparable within an allelic series)"
same,binding signal,[2],"9.18 upbm affinity estimate (log intensity, higher = more binding, comparable within an allelic series)"
same,binding signal,[10],"7.17 upbm affinity estimate (log intensity, higher = more binding, comparable within an allelic series)"
same,binding signal,[4],"9.24 upbm affinity estimate (log intensity, higher = more binding, comparable within an allelic series)"
same,binding signal,[11],"10.1 upbm affinity estimate (log intensity, higher = more binding, comparable within an allelic series)"
same,binding signal,[6],"9.28 upbm affinity estimate (log intensity, higher = more binding, comparable within an allelic series)"
same,binding signal,[7],"9.26 upbm affinity estimate (log intensity, higher = more binding, comparable within an allelic series)"
same,binding signal,[9],"9.32 upbm affinity estimate (log intensity, higher = more binding, comparable within an allelic series)"
same,binding signal,[12],"10.5 upbm affinity estimate (log intensity, higher = more binding, comparable within an allelic series)"
same,binding signal,[13],"7.04 upbm affinity estimate (log intensity, higher = more binding, comparable within an allelic series)"
CCCTAATA,binding signal,[1],"11.3 upbm affinity estimate (log intensity, higher = more binding, comparable within an allelic series)"
same,binding signal,[2],"11.6 upbm affinity estimate (log intensity, higher = more binding, comparable within an allelic series)"
same,binding signal,[14],"10.3 upbm affinity estimate (log intensity, higher = more binding, comparable within an allelic series)"
same,binding signal,[15],"8.25 upbm affinity estimate (log intensity, higher = more binding, comparable within an allelic series)"
same,binding signal,[4],"11.2 upbm affinity estimate (log intensity, higher = more binding, comparable within an allelic series)"
same,binding signal,[6],"10.2 upbm affinity estimate (log intensity, higher = more binding, comparable within an allelic series)"
same,binding signal,[16],"10.9 upbm affinity estimate (log intensity, higher = more binding, comparable within an allelic series)"
same,binding signal,[7],"10.5 upbm affinity estimate (log intensity, higher = more binding, comparable within an allelic series)"
same,binding signal,[17],"8.97 upbm affinity estimate (log intensity, higher = more binding, comparable within an allelic series)"
same,binding signal,[18],"10.2 upbm affinity estimate (log intensity, higher = more binding, comparable within an allelic series)"
same,binding signal,[19],"8.89 upbm affinity estimate (log intensity, higher = more binding, comparable within an allelic series)"
same,binding signal,[9],"10.6 upbm affinity estimate (log intensity, higher = more binding, comparable within an allelic series)"
same,binding signal,[20],"8.32 upbm affinity estimate (log intensity, higher = more binding, comparable within an allelic series)"
GCCTGTCC,binding signal,[1],"9.34 upbm affinity estimate (log intensity, higher = more binding, comparable within an allelic series)"
same,binding signal,[2],"9.22 upbm affinity estimate (log intensity, higher = more binding, comparable within an allelic series)"
same,binding signal,[10],"7.41 upbm affinity estimate (log intensity, higher = more binding, comparable within an allelic series)"
same,binding signal,[15],"7.8 upbm affinity estimate (log intensity, higher = more binding, comparable within an allelic series)"
same,binding signal,[21],"9.8 upbm affinity estimate (log intensity, higher = more binding, comparable within an allelic series)"
same,binding signal,[4],"9.44 upbm affinity estimate (log intensity, higher = more binding, comparable within an allelic series)"
same,binding signal,[11],"10.4 upbm affinity estimate (log intensity, higher = more binding, comparable within an allelic series)"
same,binding signal,[6],"9.3 upbm affinity estimate (log intensity, higher = more binding, comparable within an allelic series)"
same,binding signal,[16],"7.73 upbm affinity estimate (log intensity, higher = more binding, comparable within an allelic series)"
same,binding signal,[7],"9.34 upbm affinity estimate (log intensity, higher = more binding, comparable within an allelic series)"
same,binding signal,[17],"7.77 upbm affinity estimate (log intensity, higher = more binding, comparable within an allelic series)"
same,binding signal,[22],"9.38 upbm affinity estimate (log intensity, higher = more binding, comparable within an allelic series)"
same,binding signal,[19],"7.73 upbm affinity estimate (log intensity, higher = more binding, comparable within an allelic series)"
same,binding signal,[9],"9.36 upbm affinity estimate (log intensity, higher = more binding, comparable within an allelic series)"
same,binding signal,[12],"10.4 upbm affinity estimate (log intensity, higher = more binding, comparable within an allelic series)"
same,binding signal,[20],"7.78 upbm affinity estimate (log intensity, higher = more binding, comparable within an allelic series)"
same,binding signal,[13],"7.48 upbm affinity estimate (log intensity, higher = more binding, comparable within an allelic series)"

# From publication PMC11006913
